Measured values published in the supplement of paper PMC3334620.
Whole data set: some 33,000 sequences, median “E-score (-0.5 to 0.5)” near -0.04, cut for the highest 2% near 0.36. The entries come from a sample that favours the highest values as a whole.

Molecular target: T1, Hmlalpha2 (UniProt P0CY09)
T1 sequence: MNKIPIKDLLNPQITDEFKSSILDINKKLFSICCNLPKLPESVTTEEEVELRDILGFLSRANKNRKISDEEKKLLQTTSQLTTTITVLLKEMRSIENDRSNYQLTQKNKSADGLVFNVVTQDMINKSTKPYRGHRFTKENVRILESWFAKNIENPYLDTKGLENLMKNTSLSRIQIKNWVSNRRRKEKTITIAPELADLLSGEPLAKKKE
Assay: PBM E-score (8-mer binding enrichment) (E-score (-0.5 to 0.5)); higher = stronger / more preferred TF binding
Conditions: protein concentration: 200 nM; construct: GST-full length
Procedure, shortened: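 Universal all-10-mer Agilent arrays, fresh or stripped once, were converted to double-stranded form by primer extension. GST-tagged yeast transcription factors from PURExpress in vitro transcription/translation, full-length or DNA-binding domain only, were applied at about 100-200 nM and detected with fluorescent anti-GST. After masliner normalisation, the Universal PBM Analysis Suite scored each ungapped eight-base word together with its reverse complement by E-score.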

Sequence	PBM E-score
CACATAAA	0.259
ACACACGG	0.277
AGATGTTA	0.201
CGAATTCA	-0.0293
GAGTTCGC	-0.169
ACATGGGT	0.382
ATACGGTC	-0.0524
AACGCGTA	0.359
TCTTTAAA	0.0801
ATGTAGAA	0.43
ATACTGAT	0.126
GTAGACGA	0.17
CCCCCGCG	-0.241
GTATGCCA	-0.254
CAGGAGCA	-0.173
CATAATAA	0.281
CAACACGG	0.386
CTTGTTAA	0.414
ACGCGCGT	0.343
CGTTTGAC	0.0383
GCTCTCCC	-0.266
AGCACGAA	0.167
CCCCCCGG	-0.366
CTGTGTGA	0.247

Sequence	PBM E-score
CCCAAAGA	-0.0661
TCTTGTAA	0.439
ACATGCTA	0.379
CTAGGCGC	-0.158
ACATAACA	0.434
ACACGCGA	0.378
ATAGGCAC	-0.216
AACCCTGG	-0.204
ATACGTAC	0.242
TCATTAAA	0.263
TATCACGA	0.00013
GAGTAGAC	-0.0398
AGCGTGTC	0.317
GTACACAA	0.373
TACACGGA	0.447
CGAATGCA	0.145
GCTTTAAA	0.095
GCTGTAAA	0.336
AGCTAACG	0.117
AGTATACA	0.322
ATTTTACC	0.188
AGGAGAGG	-0.277
CGAATACG	0.259
CGAGCATA	-0.325

Sequence	PBM E-score
GTCTCCAC	-0.178
ACCCTTGC	-0.209
CGTAATCC	0.309
GATGTACC	0.135
AGTTAACA	0.392
ACCCGACC	-0.145
ATGCTGTA	0.136
GGTGGGGA	-0.0925
ATATTACC	0.187
ACACGCGG	0.324
ACCAAATA	0.191
ACGAGCCA	0.0562
GACGTGTA	0.41
AGTGTAAT	0.357
GCGTTAAC	0.379
CCGTTTAC	0.259
CTACATAA	0.317
CCATTACC	-0.0103
ACTTTGGA	0.136
CGTACACG	0.354
GTATGTTA	0.414
CCATCACA	0.00393
ATTATAGA	0.0519
AGGAAGAT	-0.192

Sequence	PBM E-score
AGAAGGCC	-0.213
CATGTATC	0.405
CACCATGC	-0.0851
CCCGTGGA	-0.176
TCGTAAAA	0.237
ACGTAAGC	0.0597
CCGCTCTC	-0.296
GTAAGTAC	0.234
CCTTACAC	0.334
ACATAGGG	0.251
CCAAAAGG	-0.136
GACATGGC	0.224
CCATGTCA	0.333
ATCTACAC	0.45
GTATGTCA	0.352
TCATGGAA	-0.157
ACATGACT	0.307
AGACCACT	-0.00203
GGCTTGAC	-0.093
GGTATGCA	-0.0286
CTTTCTTC	-0.09
GTCTTGTA	0.306
CGGATATC	-0.0199
ACACGACT	0.391

Sequence	PBM E-score
GCGCCAAC	-0.0446
TCATGTCA	0.359
AACGTAAC	0.207
CCGTTGTC	0.0589
CAATCCTG	0.0153
CGATTACC	-0.0336
CGCATTAC	0.214
TACTATAA	0.171
AGTGCCAC	-0.215
AAGAACCG	0.117
CCTGTGAA	0.0484
GATTACAA	0.438
AACAGGTT	0.11
GCGCGTAA	0.416
ATGGCAAG	-0.153
GTTTTACA	0.408
ATACATCC	0.308
ATGTGTAC	0.372
AACATGAT	0.439
GCTTCAAC	0.0375
CCTCAGCG	-0.255
GTGACACA	0.142
ACACGGTA	0.366
GTGTACAC	0.415

Sequence	PBM E-score
CAAGGGTC	-0.199
GCGATTAC	0.275
TGGTAAAA	0.266
CCGTATAC	0.0388
AATTACCC	-0.0352
ACAACTAC	0.225
GATTAAGA	0.0797
GGGTTCGA	-0.248
CCGTGTCA	0.351
ATGTACAG	0.289
AGCACTGC	-0.17
AGTAACAA	0.288
ATGTAAGA	0.433
GCCTGTCA	-0.0584
CCCATGTC	0.161
CTGAAAAC	0.1
AGTACACT	0.074
GAATGTCA	0.0786
TACCCACA	-0.015
ATCACACC	-0.0635
TCAACACA	0.43
CAAATCTG	-0.0335
GAAGCTCC	-0.218
ACGTAAAT	0.376

Sequence	PBM E-score
AATCATGG	0.0457
CCCACGAA	-0.102
ACTATGTC	0.165
GCCGTGTA	0.432
CAGATCCA	-0.0975
CTTGAGGA	-0.227
AAGAGTAC	0.0432
GAATGTAC	0.16
TCACACAA	0.23
GCTACAAA	0.0715
AATTACTA	0.257
CACATGAA	0.237
CGGACGGA	-0.198
CTCTGCAA	-0.0611
AATCAACC	-0.103
CTTACAGA	0.0289
ACATGTAC	0.412
CCTTAAAC	-0.15
AAACGACA	0.235
CTTACGTA	0.307
CTTACAAA	0.232
CATGTACG	0.372
GCGTGTAA	0.486
CCGGGCAG	-0.165

Sequence	PBM E-score
GTGTAAAA	0.467
CAAACACA	0.334
ACGTGTGG	0.136
CAAGGTCA	-0.102
AAATCCGC	-0.125
ATTAACTC	0.216
GTACATAA	0.377
ATTACATC	0.445
CCCTACAC	0.247
GGAATACC	-0.0768
ACATACAC	0.404
CTTGATCC	-0.142
GCACACAA	0.155
TATGTCAA	0.426
CGCGTAAC	0.342
CCACACCA	0.0331
CAGTGTAG	0.243
GCCATGGA	-0.178
